Measured values published in PubChem BioAssay (NCI).
Compounds without any hit were thinned out: in the full panel of roughly 83,000, 20% have a hit.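 Assay: single dose, 48 h. Readout: percent growth (0 = no net growth; negative = cell death). Active: <10.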 Active and inactive are the calls of the source.

Tests used:
Assay in all cases: NCI-60 one-dose screen, 48 h (100 = growth as untreated, 0 = no growth, -100 = all killed)
Details in all cases: 10 µM unless noted
SR leukemia = system: SR leukemia
RPMI-8226 leukemia = system: RPMI-8226 leukemia
OVCAR-8 ovarian = system: OVCAR-8 ovarian
OVCAR-5 ovarian = system: OVCAR-5 ovarian
SK-OV-3 ovarian = system: SK-OV-3 ovarian
IGROV1 ovarian = system: IGROV1 ovarian
OVCAR-3 ovarian = system: OVCAR-3 ovarian
HS 578T breast = system: HS 578T breast
NCI/ADR-RES ovarian = system: NCI/ADR-RES ovarian
T-47D breast = system: T-47D breast
BT-549 breast = system: BT-549 breast
MDA-MB-435 melanoma = system: MDA-MB-435 melanoma
SW-620 colon = system: SW-620 colon
MCF7 breast = system: MCF7 breast
HCT-116 colon = system: HCT-116 colon
HCC-2998 colon = system: HCC-2998 colon
KM12 colon = system: KM12 colon
OVCAR-4 ovarian = system: OVCAR-4 ovarian

Measured: growth

CCOc1ccc(/C=C/C=N/NC(N)=S)cc1
inactive: SR leukemia 70.4% | RPMI-8226 leukemia 39.7% | OVCAR-8 ovarian 100% | OVCAR-5 ovarian 90.9% | SK-OV-3 ovarian 110% | IGROV1 ovarian 53.5% | OVCAR-3 ovarian 73.7% | HS 578T breast 95.3% | NCI/ADR-RES ovarian 82.6% | T-47D breast 38.2% | BT-549 breast 57.4% | MDA-MB-435 melanoma 88.9% | SW-620 colon 87.2% | MCF7 breast 43.5% | HCT-116 colon 70.1% | HCC-2998 colon 70.1% | KM12 colon 84%

CC(C)(C)c1ccc(S(=O)(=O)Oc2ccc3c4c(c(=O)oc3c2)CCCCC4)cc1
inactive: SR leukemia 31.4% | RPMI-8226 leukemia 40.4% | OVCAR-8 ovarian 77.2% | OVCAR-5 ovarian 70% | SK-OV-3 ovarian 71.4% | IGROV1 ovarian 68.6% | OVCAR-3 ovarian 52.7% | HS 578T breast 40% | NCI/ADR-RES ovarian 20.1% | T-47D breast 45.9% | BT-549 breast 46.6% | MDA-MB-435 melanoma 11.9% | SW-620 colon 55.2% | MCF7 breast 32.3% | HCT-116 colon 36.6% | HCC-2998 colon 74.5% | KM12 colon 55.1%

COc1cccc2nc(Nc3ccc(NC(=O)c4ccc5ncccc5c4)cc3)ccc12
inactive: SR leukemia 65.7% | RPMI-8226 leukemia 33.4% | OVCAR-8 ovarian 72.3% | OVCAR-5 ovarian 99.3% | OVCAR-4 ovarian 89.7% | IGROV1 ovarian 105% | OVCAR-3 ovarian 105% | HS 578T breast 66.7% | T-47D breast 68% | BT-549 breast 69.7% | MDA-MB-435 melanoma 88.7% | SW-620 colon 97.7% | MCF7 breast 70.3% | HCT-116 colon 84.5% | HCC-2998 colon 96.4% | KM12 colon 65.6%

C#CCN1C(=O)/C(=c2\sc3n(c2=O)C2C(NN=3)N(CC)C(=O)N2CC)c2ccccc21 (stereo not given)
active: OVCAR-3 ovarian -13.6% | HS 578T breast -5.36% | NCI/ADR-RES ovarian -4.94% | MDA-MB-435 melanoma -63.2% | HCT-116 colon 4.43% | HCC-2998 colon -1.47%
inactive: SR leukemia 10.1% | RPMI-8226 leukemia 18.6% | OVCAR-8 ovarian 25.4% | OVCAR-5 ovarian 33.5% | OVCAR-4 ovarian 47.5% | IGROV1 ovarian 27.6% | BT-549 breast 39.7% | SW-620 colon 24.3% | MCF7 breast 23.3% | KM12 colon 14.1%

COc1ccc(OC)c(/C=C2\Oc3cc(OCCN4CCCC4)ccc3C2=O)c1
inactive: SR leukemia 56.6% | RPMI-8226 leukemia 93.5% | OVCAR-8 ovarian 92% | OVCAR-5 ovarian 94.5% | OVCAR-4 ovarian 98.5% | IGROV1 ovarian 95.8% | OVCAR-3 ovarian 101% | HS 578T breast 86.4% | NCI/ADR-RES ovarian 86.4% | BT-549 breast 95.7% | MDA-MB-435 melanoma 97% | SW-620 colon 81.4% | MCF7 breast 88.1% | HCT-116 colon 69% | HCC-2998 colon 98.7% | KM12 colon 85.4%

CCn1c(=O)c2c(=O)c3c4c(oc3oc2c2ccccc21)C(=O)c1ccccc1C4=O
inactive: SR leukemia 80.8% | RPMI-8226 leukemia 33.5% | OVCAR-8 ovarian 10.2% | OVCAR-5 ovarian 118% | SK-OV-3 ovarian 102% | IGROV1 ovarian 68.3% | HS 578T breast 93.7% | NCI/ADR-RES ovarian 45.8% | BT-549 breast 85.1% | MDA-MB-435 melanoma 95.9% | SW-620 colon 73.5% | MCF7 breast 61.9% | HCT-116 colon 34.6% | HCC-2998 colon 101% | KM12 colon 86.6%
active: OVCAR-3 ovarian -16.3% | T-47D breast -9.96%

CCCCCCCCCCn1cc[n+](C)c1
active: MDA-MB-435 melanoma 7.98% | MCF7 breast 3.94%
inactive: SR leukemia 104% | RPMI-8226 leukemia 116% | OVCAR-8 ovarian 11.5% | OVCAR-5 ovarian 45.6% | OVCAR-4 ovarian 22.7% | OVCAR-3 ovarian 45.9% | HS 578T breast 30.3% | NCI/ADR-RES ovarian 82.2% | T-47D breast 24.6% | SW-620 colon 44.1% | HCT-116 colon 17.6% | KM12 colon 14%

CCCCCc1c(C)[nH]c(/C=c2\[nH]/c(=C3/C=c4ccccc4=N3)cc2OC)c1C
active: SR leukemia -20.3% | RPMI-8226 leukemia -49.5% | OVCAR-8 ovarian -41.9% | OVCAR-5 ovarian -7.96% | OVCAR-4 ovarian 4.16% | IGROV1 ovarian -4.01% | HS 578T breast -37.1% | NCI/ADR-RES ovarian -20.6% | T-47D breast -6.71% | BT-549 breast -35.2% | MDA-MB-435 melanoma -53.6% | SW-620 colon -36.1% | MCF7 breast -54.5% | HCT-116 colon -97.2% | HCC-2998 colon -11.4% | KM12 colon -21.7%

CC(Br)C(Br)c1cc2c(cc1Br)OCO2 (stereo not given)
inactive: SR leukemia 98.6% | RPMI-8226 leukemia 105% | OVCAR-8 ovarian 100% | OVCAR-5 ovarian 98.6% | SK-OV-3 ovarian 84% | IGROV1 ovarian 97.5% | OVCAR-3 ovarian 107% | NCI/ADR-RES ovarian 99.1% | T-47D breast 73.7% | BT-549 breast 100% | MDA-MB-435 melanoma 97.9% | SW-620 colon 109% | MCF7 breast 93.9% | HCT-116 colon 88.5% | HCC-2998 colon 96% | KM12 colon 103%
active: HS 578T breast -96.5%

Cc1oc2nc[nH]c(=O)c2c1C(=O)/C=C/c1ccc(Cl)cc1Cl
inactive: SR leukemia 33% | RPMI-8226 leukemia 28.4% | OVCAR-8 ovarian 45.4% | OVCAR-5 ovarian 134% | OVCAR-4 ovarian 68.6% | IGROV1 ovarian 89.2% | OVCAR-3 ovarian 48.6% | HS 578T breast 102% | NCI/ADR-RES ovarian 43% | BT-549 breast 73.8% | MDA-MB-435 melanoma 57.2% | SW-620 colon 31.2% | MCF7 breast 39% | HCT-116 colon 36.3% | HCC-2998 colon 102% | KM12 colon 52.1%

COc1ccc(OC)c(-c2ccc(-c3ccccc3N)c3[nH]c4ccccc4c23)c1
inactive: SR leukemia 81.7% | RPMI-8226 leukemia 70.3% | OVCAR-8 ovarian 83.8% | OVCAR-5 ovarian 110% | SK-OV-3 ovarian 88.6% | IGROV1 ovarian 59.5% | OVCAR-3 ovarian 75.1% | HS 578T breast 94.3% | NCI/ADR-RES ovarian 85.8% | T-47D breast 62.8% | BT-549 breast 72.5% | MDA-MB-435 melanoma 105% | SW-620 colon 80.7% | MCF7 breast 69.8% | HCT-116 colon 61.6% | HCC-2998 colon 102% | KM12 colon 72.9%

CCCS(=O)(=O)c1nc(NC2CC2)cc(-c2ccc3c(ccn3C3CC(C)(C)NC(C)(C)C3)c2)n1
inactive: SK-OV-3 ovarian 92.6% | NCI/ADR-RES ovarian 41.5% | MDA-MB-435 melanoma 11.5%
active: SR leukemia -14.5% | RPMI-8226 leukemia -32.6% | OVCAR-8 ovarian -52.8% | OVCAR-5 ovarian -15.2% | IGROV1 ovarian -51% | OVCAR-3 ovarian -89.4% | HS 578T breast -11.4% | T-47D breast -74.3% | BT-549 breast -35.7% | SW-620 colon -61.6% | MCF7 breast -80.5% | HCT-116 colon -78.2% | HCC-2998 colon 1.29% | KM12 colon 6.05%

COc1ccc(/C=C(\C#N)c2ccc([N+](=O)[O-])cc2)c2ccccc12
inactive: SR leukemia 31% | RPMI-8226 leukemia 82.8% | OVCAR-8 ovarian 15.8% | OVCAR-5 ovarian 92.8% | HS 578T breast 26.2% | NCI/ADR-RES ovarian 50% | T-47D breast 46.9% | BT-549 breast 27.9% | MDA-MB-435 melanoma 62.6% | SW-620 colon 74.4% | MCF7 breast 71.8% | HCT-116 colon 43.4% | HCC-2998 colon 80% | KM12 colon 75.6%
active: OVCAR-4 ovarian 2.84%

COc1ccc2c(c1)NC(=O)CN2c1nc(C)nc2ccccc12
active: OVCAR-3 ovarian -13.9% | BT-549 breast 1.24% | MDA-MB-435 melanoma 1.13% | HCT-116 colon 0.468% | KM12 colon 8.92%
inactive: SR leukemia 18.8% | RPMI-8226 leukemia 45.2% | OVCAR-8 ovarian 12.5% | OVCAR-5 ovarian 51.5% | OVCAR-4 ovarian 45.5% | IGROV1 ovarian 18.8% | HS 578T breast 40% | NCI/ADR-RES ovarian 14% | SW-620 colon 22% | MCF7 breast 14.9% | HCC-2998 colon 16.6%

COc1cc(/C=C\c2cc(OC)c(OC)c(OC)c2)cc(N/C=C\C(=O)c2c[nH]c3ccccc23)c1OC
inactive: OVCAR-8 ovarian 33.8% | OVCAR-5 ovarian 35.3% | SK-OV-3 ovarian 90.1% | IGROV1 ovarian 40.5% | HS 578T breast 67.5% | NCI/ADR-RES ovarian 73.5% | BT-549 breast 41.2% | MDA-MB-435 melanoma 29.1% | HCC-2998 colon 83.2% | KM12 colon 49.2%
active: SR leukemia -36.8% | RPMI-8226 leukemia -32.8% | OVCAR-3 ovarian -93.6% | T-47D breast -5.64% | SW-620 colon -76% | MCF7 breast 4.09% | HCT-116 colon -82.9%

Cc1ccc(C(=O)c2sc3nc4c(cc3c2N)CCCC4)c(C)c1
active: SR leukemia 9.04% | RPMI-8226 leukemia -12.3% | MDA-MB-435 melanoma -44.5%
inactive: OVCAR-8 ovarian 17.5% | OVCAR-5 ovarian 47.2% | OVCAR-4 ovarian 39.8% | IGROV1 ovarian 41.4% | OVCAR-3 ovarian 12% | T-47D breast 35.4% | BT-549 breast 55.8% | SW-620 colon 30.3% | MCF7 breast 21% | HCT-116 colon 25.3% | HCC-2998 colon 39.6% | KM12 colon 33.9%

COc1ccc(/C=c2\sc3n(c2=O)C2C(NN=3)N(C)C(=O)N2C)cc1 (stereo not given)
active: SR leukemia -10.6% | OVCAR-3 ovarian -3.86% | HS 578T breast 8.08% | MDA-MB-435 melanoma -60.6%
inactive: RPMI-8226 leukemia 20.3% | OVCAR-8 ovarian 35% | OVCAR-5 ovarian 54.9% | OVCAR-4 ovarian 51.2% | IGROV1 ovarian 40% | NCI/ADR-RES ovarian 10.4% | BT-549 breast 75.3% | SW-620 colon 23.5% | MCF7 breast 22.7% | HCT-116 colon 22.5% | HCC-2998 colon 54.9% | KM12 colon 22.8%

CCN1C(=O)N(CC)C2C1NN=c1s/c(=C\c3ccccn3)c(=O)n12 (stereo not given)
active: SR leukemia 5.28% | OVCAR-3 ovarian 2.57% | HS 578T breast 7.13% | NCI/ADR-RES ovarian 2.1% | MDA-MB-435 melanoma -62.1%
inactive: RPMI-8226 leukemia 22.5% | OVCAR-8 ovarian 31.2% | OVCAR-5 ovarian 58.9% | OVCAR-4 ovarian 50.2% | IGROV1 ovarian 43.7% | BT-549 breast 80% | SW-620 colon 23.7% | MCF7 breast 22.5% | HCT-116 colon 23.6% | KM12 colon 26%
